From PubChem BioAssay
nsP2pro inh = inhibitors of chikungunya virus nsP2 protease; AID 1964107; hit rate 1.1% among 31,000; Potency, µM (series often up to 24.9 µM), hits mostly inhibitors; FRET peptide cleavage, nsP2pro, fluorescence 1 h; Q8JUX6; also: nearly all actives have a fitted effect of over 60% in size
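Enzyme 150 nM, substrate 2.5 uM (both final); Tris-HCl 10 mM pH 8.0 + 0.01% Tween 20; cpd up to 25 uM, 7 pts; 15 min preinc., 1 h RT; fluorescence ex 525/em 598.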
nsP2 cell sec = secondary cell-based test for CHIKV nsP2 protease inhibitors | shares compounds with nsP2pro inh | cell-based CHIKV nsP2 protease reporter assay | Potency, µM (doses to about 51.1 µM), actives largely listed as inhibitors | hit rate 10% among 450; also: nearly all actives have a fitted effect of over 70% in size
NSP2 full ctr = inhibits full-length CHIKV NSP2 enzyme; shares compounds with nsP2pro inh; Full-length CHIKV NSP2 protease enzymatic counterscreen; Potency, µM (titrated, usually from 50.7 µM), usual class: inhibitors; hit rate 39% among 410; also: nearly all actives have a fitted effect of over 65% in size
Furin counterscr = human furin inhibition, counterscreen for nsP2pro inhibitors; Recombinant human furin enzymatic counterscreen, fluorogenic substrate; hit rate 6% among 410; shares compounds with nsP2pro inh; Potency, µM (series often up to 50.6 µM), most hits filed as inhibitors
NS23 peptide cs = blocks CHIKV nsP2 protease cleavage of endogenous NS2/3 peptide; shares compounds with nsP2pro inh; Purified CHIKV nsP2 protease, endogenous NS2/3 peptide cleavage; Potency, µM (top dose mostly 51 µM), hits mostly inhibitors; hit rate 34% among 410; AID 1964103; also: nearly all actives have a fitted effect of over 55% in size
Papain counter = inhibits papain in a CHIKV nsP2 protease selectivity counterscreen. shares compounds with nsP2pro inh. purified papain protease activity, enzymatic inhibition. Potency, µM (top dose mostly 51 µM), actives largely listed as inhibitors. hit rate 5% among 410
nsP2pro conf qHTS = confirmation of CHIKV nsP2 protease inhibitors | shares compounds with nsP2pro inh | CHIKV nsP2 protease enzymatic activity, qHTS | Potency, µM (titrated, usually from 25.5 µM), hits mostly inhibitors | hit rate 43% among 410 | AID 1964105; also: nearly all actives have a fitted effect of over 75% in size
HCV NS3 counter = HCV NS3/4A protease inhibition, counterscreen; hit rate 20% among 410; HCV NS3/4A protease biochemical counterscreen; AID 1964106; shares compounds with nsP2pro inh; Potency, µM (highest dose often 50.9 µM), hits mostly inhibitors; also: nearly all actives have a fitted effect of over 55% in size
A number is an active result; i = inactive; ? = inconclusive; [ ] = dose if it differs, or a comment. The full list was thinned out, with hits kept by preference. Calls follow the shape of the full dose curve.

SMILES	nsP2pro inh	others
CC1=C(COC2OC(CO)C(O)C(O)C2O)C(C(CO)C(=O)O)CC1 (stereo not drawn)	i
COc1ccc(-c2ccccc2NC(=O)C2CCCN(CC=C(C)C)C2)cc1 (stereo not drawn)	i
Cn1ccc(C(=O)NCc2nnc3n2C(C(=O)N2CCOCC2)CC3)n1 (stereo not drawn)	i
C=C1/C(=C/C=C2\CCC[C@]3(C)[C@@H]([C@H](C)CC[C@@H](O)C(C)(C)O)CC[C@@H]23)C[C@@H](O)C[C@@H]1O	i
CC1=C(c2ccc(C)c(C)c2)S(=O)(=O)N=C1N1CCC(C(=O)NCc2ccc(Cl)cc2)CC1	i
c1c2c(cc3c1OCO3)-c1cc3ccc4c(c3c[n+]1CC2)OCO4	?	nsP2 cell sec=i;NSP2 full ctr=?;Furin counterscr=4.11µM;NS23 peptide cs=?;Papain counter=i;nsP2pro conf qHTS=?;HCV NS3 counter=i
Cc1cc(S(=O)(=O)N2CCCC2c2noc(COc3ccc(F)cc3)n2)ccc1F (stereo not drawn)	i
COC(=O)N[C@H](C(=O)N1CCC[C@H]1c1ncc(-c2ccc(-c3ccc(-c4cnc([C@@H]5CCCN5C(=O)[C@@H](NC(=O)OC)C(C)C)[nH]4)cc3)cc2)[nH]1)C(C)C	?	nsP2 cell sec=i;NSP2 full ctr=?;Furin counterscr=i;NS23 peptide cs=i;Papain counter=i;nsP2pro conf qHTS=?;HCV NS3 counter=i
COc1ccc(-c2ccc3nc(-c4ccc(F)c(F)c4)oc3c2)c(OC)c1OC	i
Cc1ccc(Cl)cc1NC(=O)c1cnc(N2CCCCC2)c2ccccc12	i
CC(=O)Nc1sc2c(c1-c1nc3ccccc3s1)CC(C)NC2 (stereo not drawn)	i
COc1cccc(CC(=O)N2CCCCCCN(C)C(=O)[C@H]3CCC[C@H]32)c1	i
CC(C)C(=O)OC[C@H]1O[C@H](O[C@H]2O[C@H](CO)[C@@H](O)[C@H](O)[C@H]2O)[C@H](O)[C@@H](O)[C@@H]1O	i
O=C(NCc1nc(-c2ncccn2)no1)c1csc(-c2cccs2)n1	i
Cc1nnc2n1CCC(NC(=O)c1cnccn1)CC2 (stereo not drawn)	i
Cc1ccc(F)c(OC2(C(=O)O)CCN(Cc3cccc(C)n3)CC2)c1	i
Cc1cccc(CC(=O)N2CCCCC2c2nc(C3CC3)n[nH]2)c1 (stereo not drawn)	i
Cc1ccc(OCCn2c(CCNC(=O)Cc3ccccc3)nc3ccccc32)cc1	i
O=C(NC1CCN(c2nc3ncccc3o2)C1)c1ccccc1F (stereo not drawn)	i
COc1ccc(Nc2nc(-c3ccncc3)nc3ccccc23)cc1F	i
Cc1ccccc1[C@H]1C[C@@H](O)[C@@H](O)[C@@H]1NC(=O)c1c(-c2ccccc2)noc1C	i
CS(=O)(=O)CCNCc1ccc(-c2ccc3ncnc(Nc4ccc(OCc5cccc(F)c5)c(Cl)c4)c3c2)o1	i
O=C1Nc2cccc(Cl)c2/C1=C\c1cc(Cl)c(O)c(Cl)c1	i
COCCn1c(C(=O)OC)c(NC(=O)CC(C)C)c2cc(NC(C)CCn3cccn3)cnc21 (stereo not drawn)	i
O=C1CO[C@H]2CN(c3ncccn3)C[C@H]2N1CC1CCCCC1	2.2µM	nsP2 cell sec=i;NSP2 full ctr=i;Furin counterscr=?;NS23 peptide cs=24µM;Papain counter=i;nsP2pro conf qHTS=3.7µM;HCV NS3 counter=9.4µM
SMILES	nsP2pro inh	others
COc1ccc2c(C(=O)c3ccc(Cl)cc3)c(C)n(CC(=O)O)c2c1	i
CCCCNC(=O)CN1CCN(c2ncc(NC(=O)c3ccc(Cl)cc3)cc2C(=O)O)CC1	?	nsP2 cell sec=i;NSP2 full ctr=14.6µM;Furin counterscr=i;NS23 peptide cs=i;Papain counter=i;nsP2pro conf qHTS=i;HCV NS3 counter=i
OCCN1CCN(CCCN2c3ccccc3C=Cc3ccccc32)CC1	8.8µM	nsP2 cell sec=i;NSP2 full ctr=?;Furin counterscr=i;NS23 peptide cs=i;Papain counter=i;nsP2pro conf qHTS=i;HCV NS3 counter=i
CO[C@@H](C(=O)N1Cc2[nH]nc(NC(=O)c3ccc(N4CCN(C)CC4)cc3)c2C1)c1ccccc1	i
CC(=O)O[C@H]1C[C@@]2(C)[C@@H](CC[C@H]3[C@@]4(C)C=CC(=O)[C@@H](C)[C@@H]4[C@H](O)C(=O)[C@@]32C)/C1=C(/CCC=C(C)C)C(=O)O	i
Cc1cc(C)nc(N2C[C@H]3OC(=O)N(CCc4cccc(Cl)c4)[C@H]3C2)n1	i
O=S(=O)(c1ccccc1)N1CCN(c2nccc(-c3cccs3)n2)CC1	i
COc1cc(O)c(C(=O)Nc2nc(C(=O)NCCN(C(C)C)C(C)C)cs2)cc1OC	i
CCCCN(CCCNC(=O)c1ccc(Sc2ccc(Cl)cc2)c(NC(C)=O)c1)c1ccccc1	i
COc1ccc(-n2c(C)cc(-c3nnc4n3CCCCC4)c2C)cc1	i
CC1(C)OC(=O)C=C[C@@]2(C)C1CC(=O)[C@]1(C)C2CC[C@@]2(C)[C@H](c3ccoc3)OC(=O)[C@H]3O[C@]321 (stereo partly drawn)	3.42µM	nsP2 cell sec=i;NSP2 full ctr=?;Furin counterscr=i;NS23 peptide cs=i;Papain counter=i;nsP2pro conf qHTS=i;HCV NS3 counter=i
CO/N=C(/C(=O)N[C@@H]1C(=O)N2C(C(=O)OCOC(=O)C(C)(C)C)=C(C)CS[C@H]12)c1csc(N)n1	i
O=S(=O)(NC[C@H]1C[C@@H]2CCN1C[C@@H]2CN1CCOCC1)c1ccccc1	i
Cc1cc(=O)oc2c3c(ccc12)OCN(Cc1ccccc1Cl)C3	i
O=C(O)C1CCc2nnc(C3CCCN([S+](=O)([O-])c4cccc(C(F)(F)F)c4)C3)n21 (stereo not drawn)	i
O=C(C[C@@H]1CCNC[C@@H]1Cc1cc(COc2ccccc2)on1)Nc1ccccc1	i
OC[C@H]1O[C@@H](OCCc2ccc(O)cc2)[C@H](O)[C@@H](O)[C@@H]1O	i
C[C@@H]1O[C@@H](O[C@@H]2[C@@H](O[C@@H]3O[C@@H](C)[C@H](O[C@@H]4OC[C@H](O)[C@H](O[C@@H]5OC[C@@H](O)[C@H](O)[C@H]5O)[C@H]4O)[C@@H](O[C@@H]4OC[C@](O)(CO)[C@H]4O)[C@H]3O)[C@H](OC(=O)[C@]34CCC(C)(C)C[C@H]3C3=CCC5[C@@]6(C)C[C@H](O)[C@H](O[C@@H]7O[C@H](CO[C@@H]8OC[C@H](O)[C@H](O)[C@H]8O)[C@@H](O)[C@H](O)[C@H]7O)C(C)(C)C6CC[C@@]5(C)[C@]3(C)C[C@H]4O)OC[C@H]2O)[C@H](O)[C@H](O)[C@H]1O (stereo partly drawn)	i[5.1 µM]
C=CCCCCCCCCC(=O)O[C@H]1CC[C@H]2[C@@H]3CCC4=CC(=O)C=C[C@]4(C)[C@H]3CC[C@]12C	i
CCOC(=O)c1ccc(-c2ccc3ncnc(NCc4ccc(C)o4)c3c2)o1	i
NC(=O)C1=C(O)[C@@]2(O)C(=O)C3=C(O)c4c(O)cccc4C[C@H]3C[C@H]2CC1=O	i
CCCNC(=O)N1CCc2nc(N3CCN(C)CC3)sc2C1	i
